Measured values reported in PubChem BioAssay (NCATS).
Records with an inconclusive call do not appear. The source made the active and inactive calls. The call rests on the fitted dose curve; in most records, active means well fitted curve in the direction sought with a large enough effect; inconclusive means small, poorly fitted or top-dose-only effect, or another doubt; inactive means no such curve, though single readings can be large; an effect the other way counts as inactive or inconclusive.

What was measured:
[1] = molecular target: Rap guanine nucleotide exchange factor 3 (Homo sapiens) (UniProt O95398); test: Confirmatory qHTS for agonist of cAMP-regulated guanine nucleotide exchange factor 3 (EPAC1) (AID 1645881);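 further: EPAC1 catalysed release of BODIPY-GDP from Rap1B seen as fluorescence loss; 100% = effect of cAMP agonist control; nearly all actives have a fitted effect of over 75% in size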
[2] = molecular target: Rap guanine nucleotide exchange factor 4 (Homo sapiens) (UniProt Q8WZA2); test: Confirmatory qHTS for agonist of cAMP-regulated guanine nucleotide exchange factor 4 (EPAC2) (AID 1645884);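 further: nucleotide exchange releases bodipy-GDP from Rap1 and this lowers its fluorescence; on the % scale 0 is the no-effect control and ±100 the full control effect; nearly all actives have a fitted effect of over 65% in size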
[3] = molecular target: Rap guanine nucleotide exchange factor 4 (Homo sapiens) (UniProt Q8WZA2); test: Confirmatory qHTS for antagonist of cAMP-regulated guanine nucleotide exchange factor 4 (EPAC2) (AID 1645885); further: nearly all actives have a fitted effect of over 25% in size; further: potency means the concentration at half of the fitted maximal effect; on activity change, negative = inhibition: on the % scale 0 is the no-effect control and ±100 the full control effect
[4] = molecular target: Rap guanine nucleotide exchange factor 3 (Homo sapiens) (UniProt O95398); test: Counterscreen qHTS for antagonist of cAMP-regulated guanine nucleotide exchange factor 3 (EPAC1) (AID 1645888);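 further: fluorescence loss as bound BODIPY-GDP is released from Rap1B; % of control where 0% means no effect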
Method in brief: (§1)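 Rap1B–BODIPY-GDP (250 nM) with 50 uM GDP; compounds pin-transferred to 9.74 nM–152 uM final (activator) or from 7.32 nM upwards (inhibitor). Fluorescence Ex/Em 480/540 nm read at 5 and 30 min, then after adding cAMP or buffer, at room temperature.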

[5] = molecular target: Rap guanine nucleotide exchange factor 3 (Homo sapiens) (UniProt O95398); test: Counterscreen qHTS for agonist of cAMP-regulated guanine nucleotide exchange factor 3 (EPAC1) (AID 1645889); further: nearly all actives have a fitted effect of over 40% in size; further: potency means the concentration at half of the fitted maximal effect; on activation: % of control where 0% means no effect
Method in brief: as §1

Chain of Rap guanine nucleotide exchange factor 4 (Homo sapiens) (Q8WZA2 whole entry, looked up): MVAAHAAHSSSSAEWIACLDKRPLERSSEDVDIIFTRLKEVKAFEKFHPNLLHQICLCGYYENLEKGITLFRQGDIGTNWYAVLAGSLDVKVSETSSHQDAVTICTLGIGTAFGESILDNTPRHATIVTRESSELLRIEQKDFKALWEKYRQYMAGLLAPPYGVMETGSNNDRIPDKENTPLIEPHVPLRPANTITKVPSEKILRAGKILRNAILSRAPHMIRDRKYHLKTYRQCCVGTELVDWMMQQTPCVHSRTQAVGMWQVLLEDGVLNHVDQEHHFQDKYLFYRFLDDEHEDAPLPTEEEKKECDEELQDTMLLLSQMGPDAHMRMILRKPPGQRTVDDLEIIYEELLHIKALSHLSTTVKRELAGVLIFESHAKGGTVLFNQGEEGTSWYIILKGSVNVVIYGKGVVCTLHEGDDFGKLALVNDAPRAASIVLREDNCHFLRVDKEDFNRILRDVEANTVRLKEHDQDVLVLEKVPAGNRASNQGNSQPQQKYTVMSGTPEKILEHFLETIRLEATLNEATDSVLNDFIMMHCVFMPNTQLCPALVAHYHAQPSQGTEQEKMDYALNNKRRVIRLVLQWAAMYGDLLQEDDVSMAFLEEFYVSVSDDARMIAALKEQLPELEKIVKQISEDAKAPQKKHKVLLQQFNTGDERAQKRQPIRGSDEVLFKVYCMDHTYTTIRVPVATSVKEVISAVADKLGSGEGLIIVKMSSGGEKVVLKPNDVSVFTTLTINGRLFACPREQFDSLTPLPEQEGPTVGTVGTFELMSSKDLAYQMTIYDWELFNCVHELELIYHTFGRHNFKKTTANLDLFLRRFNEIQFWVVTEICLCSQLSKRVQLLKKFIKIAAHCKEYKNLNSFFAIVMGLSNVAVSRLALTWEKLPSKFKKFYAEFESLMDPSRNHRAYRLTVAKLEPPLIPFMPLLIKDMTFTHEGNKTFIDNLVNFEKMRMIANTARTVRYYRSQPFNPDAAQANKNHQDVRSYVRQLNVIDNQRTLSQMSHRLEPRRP
Chain of Rap guanine nucleotide exchange factor 3 (Homo sapiens) (O95398 whole entry, looked up): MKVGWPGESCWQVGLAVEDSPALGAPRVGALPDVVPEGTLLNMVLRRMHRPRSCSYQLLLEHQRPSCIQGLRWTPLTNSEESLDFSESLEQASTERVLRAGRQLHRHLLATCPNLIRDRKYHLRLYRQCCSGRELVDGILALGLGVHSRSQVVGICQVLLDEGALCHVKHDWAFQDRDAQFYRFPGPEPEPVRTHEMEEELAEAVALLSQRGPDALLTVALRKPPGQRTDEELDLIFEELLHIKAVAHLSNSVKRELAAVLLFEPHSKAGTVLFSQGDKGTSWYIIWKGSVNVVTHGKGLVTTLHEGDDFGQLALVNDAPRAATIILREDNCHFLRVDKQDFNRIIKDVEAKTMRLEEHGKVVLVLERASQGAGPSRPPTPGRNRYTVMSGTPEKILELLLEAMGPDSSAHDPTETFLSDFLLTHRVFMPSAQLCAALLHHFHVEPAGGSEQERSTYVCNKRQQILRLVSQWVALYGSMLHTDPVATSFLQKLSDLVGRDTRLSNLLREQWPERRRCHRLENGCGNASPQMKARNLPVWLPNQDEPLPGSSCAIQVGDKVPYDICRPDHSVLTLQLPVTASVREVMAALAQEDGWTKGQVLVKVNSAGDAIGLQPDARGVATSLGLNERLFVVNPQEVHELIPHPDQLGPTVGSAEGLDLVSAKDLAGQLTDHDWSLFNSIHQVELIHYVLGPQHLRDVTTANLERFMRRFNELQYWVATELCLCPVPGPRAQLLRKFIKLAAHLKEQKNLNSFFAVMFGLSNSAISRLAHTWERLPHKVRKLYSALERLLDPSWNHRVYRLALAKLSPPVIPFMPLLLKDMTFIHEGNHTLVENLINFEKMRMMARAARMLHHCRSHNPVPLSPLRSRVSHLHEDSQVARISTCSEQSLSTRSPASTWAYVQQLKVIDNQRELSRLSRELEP

Cc1ccc2oc(=O)n(Cc3ccccc3OC(C)C)c2c1
active: Potency [3] 7.57 µM
inactive: Potency [1] | Potency [2] | Potency [4] | Potency [5]

O=C(O)c1ccccc1NS(=O)(=O)c1ccc(NN=Cc2ccccc2F)c([N+](=O)[O-])c1
inactive: Potency [1] | activation [2] 4.76% [at 17.1 µM, percent relative to cAMP agonist control] | Potency [3] | activity change, negative = inhibition [4] -10.7% [at 30.8 µM] | activation [5] 23.2% [at 30.8 µM]

Cn1c(COc2ccccc2C(C)(C)C)nc2ccccc21
active: Potency [5] 15.8 µM
inactive: Potency [1] | Potency [2] | Potency [3] | Potency [4]

CCOc1cc(/C=C/c2cc(C(=O)O)c3ccccc3n2)ccc1OC
inactive: Potency [1] | activation [2] -3.6% [at 17.1 µM, percent relative to cAMP agonist control] | Potency [3] | activity change, negative = inhibition [4] 8.54% [at 30.8 µM] | activation [5] 6.45% [at 30.8 µM]

O=C(c1ccc(O)c(Br)c1)c1cc(Br)ccc1O
inactive: Potency [1] | activation [2] 3.68% [at 17.1 µM, percent relative to cAMP agonist control] | Potency [3] | activity change, negative = inhibition [4] -2.96% [at 30.8 µM] | activation [5] 26.8% [at 30.8 µM]

COc1ccc(C(C#N)N2CCC(c3ccccc3)=N2)cc1 (stereo not given)
active: Potency [3] 7.57 µM
inactive: Potency [1] | Potency [2] | Potency [4] | Potency [5]

Cc1ccc(S(=O)(=O)N/N=C/c2cc(Br)ccc2O)cc1
inactive: Potency [1] | Potency [2] | Potency [3] | Potency [4] | Potency [5]

CC1=Nc2ccccc2N=C(NC(=O)/C=C/C(=O)O)C1c1ccccc1 (stereo not given)
inactive: Potency [1] | Potency [2] | Potency [4] | Potency [5]
active: Potency [3] 0.0675 µM

O=C(CCn1cnc2onc(-c3ccc(F)cc3)c2c1=O)Nc1ccc(F)c(Cl)c1
inactive: Potency [1] | Potency [2] | Potency [3] | Potency [4] | Potency [5]

Cc1ccc2nc(-c3ccccc3)c(Cc3cccc(F)c3)n2c1
active: Potency [3] 0.426 µM
inactive: Potency [1] | Potency [2] | Potency [4] | Potency [5]

Cc1ccccc1CN(C)CC(=O)Nc1c(C)cccc1C(C)C
inactive: Potency [1] | activation [2] 7.02% [at 17.1 µM, percent relative to cAMP agonist control] | Potency [3] | activity change, negative = inhibition [4] -6.66% [at 30.8 µM] | activation [5] -4.69% [at 30.8 µM]

Cc1cccc(C)c1-n1cccc1/C=C1\SC(=S)N(c2cccc(C(=O)O)c2)C1=O
inactive: Potency [1] | Potency [2] | Potency [3] | Potency [4] | Potency [5]

O=C(O)C(Cc1c[nH]c2ccccc12)NS(=O)(=O)c1ccc2ccccc2c1 (stereo not given)
inactive: Potency [1] | Potency [2] | Potency [3] | Potency [4] | Potency [5]

CCCCNC(=O)CN1CCN(c2ncc(NC(=O)c3ccc(Cl)cc3)cc2C(=O)O)CC1
inactive: Potency [1] | Potency [2] | Potency [3] | Potency [4] | Potency [5]

COc1ccc(/C=C2/SC(=O)N(CCC(=O)Nc3ccc(S(=O)(=O)Nc4nccs4)cc3)C2=O)cc1
inactive: Potency [1] | Potency [2] | Potency [3] | Potency [4] | Potency [5]

Cn1c(SCC(=O)Nc2ccc(C(=O)O)cc2)nc2scc(-c3ccccc3Cl)c2c1=O
inactive: Potency [1] | Potency [2] | Potency [4] | Potency [5]
active: Potency [3] 42.6 µM

CCCCN1CC(c2nc3ccccc3n2CCCCOc2cc(C)cc(C)c2)CC1=O (stereo not given)
inactive: Potency [1] | Potency [2] | Potency [3] | Potency [4] | Potency [5]

Cc1nnc(-c2ccco2)c2cn(-c3cccc(Br)c3)nc12
inactive: Potency [1] | Potency [2] | Potency [3] | Potency [4] | Potency [5]

C=CCc1cccc(CNc2c(C)cc(C)cc2C)c1O
inactive: Potency [1] | Potency [2] | Potency [3] | Potency [4] | Potency [5]

CC(C)CCNc1c(-c2cccs2)nc2ccccn12
inactive: Potency [1] | Potency [2] | Potency [3] | Potency [4] | Potency [5]

CC(C)c1cccc(-c2ccc3c(c2)S(=O)(=O)c2cccc(C(=O)O)c2C3=O)c1
inactive: Potency [1] | Potency [2] | Potency [3] | Potency [4] | Potency [5]

CCc1ccc2c(c1)NC(=O)C2(C)Cc1ccccc1OC (stereo not given)
inactive: Potency [1] | Potency [2] | Potency [3] | Potency [4] | Potency [5]

NS(=O)(=O)c1ccc(CCNC(=O)Cc2ccc(S(=O)(=O)N3CCCC3)s2)cc1
inactive: Potency [1] | activation [2] 2.8% [at 17.1 µM, percent relative to cAMP agonist control] | Potency [3] | activity change, negative = inhibition [4] 7.67% [at 30.8 µM] | activation [5] 24% [at 30.8 µM]

Cc1nnc2ccc(-c3ccc(NC(=O)Cc4cccs4)cc3)nn12
inactive: Potency [1] | activation [2] -1.11% [at 17.1 µM, percent relative to cAMP agonist control] | Potency [3] | activity change, negative = inhibition [4] -8.86% [at 30.8 µM] | activation [5] 9.02% [at 30.8 µM]

COc1ccccc1NC(=O)CSc1sc2c(O)cc(=O)[nH]c2c1C#N
inactive: Potency [1] | activation [2] 3.66% [at 17.1 µM, percent relative to cAMP agonist control] | Potency [3] | activity change, negative = inhibition [4] 0.384% [at 30.8 µM] | activation [5] 12.5% [at 30.8 µM]

O=C1CC(c2ccccc2)=NN1c1nc(-c2ccccc2)cs1
inactive: Potency [1] | Potency [2] | Potency [3] | Potency [4] | Potency [5]

O=C(NNc1cc(N2CCOCC2)nc(N2CCOCC2)n1)c1ccc([N+](=O)[O-])cc1
inactive: Potency [1] | Potency [2] | Potency [3] | Potency [4] | Potency [5]

O=c1ccc(-c2ccccc2)nn1Cc1ccc(F)cc1Cl
inactive: Potency [1] | Potency [2] | Potency [3] | Potency [4] | Potency [5]

N#C/C(=C/c1cccn1-c1cccc(C(=O)O)c1)c1ccc(F)cc1
inactive: Potency [1] | activation [2] -0.882% [at 17.1 µM, percent relative to cAMP agonist control] | Potency [3] | activity change, negative = inhibition [4] -6.54% [at 30.8 µM] | activation [5] 2.77% [at 30.8 µM]

CC1(C)C=Cc2cc(-c3coc4cc(O)cc(O)c4c3=O)cc(O)c2O1
inactive: Potency [1] | Potency [2] | Potency [3] | Potency [4] | Potency [5]

COc1cc(/C=C2/SC(=S)N(c3c(C)n(C)n(-c4ccccc4)c3=O)C2=O)ccc1O
inactive: Potency [1] | activation [2] 9.4% [at 17.1 µM, percent relative to cAMP agonist control] | Potency [3] | activity change, negative = inhibition [4] -24.4% [at 30.8 µM] | activation [5] 11.7% [at 30.8 µM]

Cc1cccc(Cn2c(=O)oc3ccc(C)cc32)c1
inactive: Potency [1] | activation [2] 1.77% [at 17.1 µM, percent relative to cAMP agonist control] | Potency [3] | activity change, negative = inhibition [4] 0.42% [at 30.8 µM] | activation [5] 19.6% [at 30.8 µM]

CCc1c(O)cc(=O)n(-c2ccccc2)c1-c1ccccc1
inactive: Potency [1] | Potency [2] | Potency [4] | Potency [5]
active: Potency [3] 84.9 µM

CCc1cccc(C)c1Nc1c(-c2ccsc2)nc2ncccn12
inactive: Potency [1] | Potency [2] | outcome [3] inactive [at 12.7 µM] | Potency [4] | Potency [5]

CCCN1C(=O)c2ccccc2NC1c1ccc(Cl)c(Cl)c1 (stereo not given)
inactive: Potency [1] | activation [2] 5.07% [at 17.1 µM, percent relative to cAMP agonist control] | Potency [3] | activity change, negative = inhibition [4] -17% [at 30.8 µM] | activation [5] 12.5% [at 30.8 µM]

O=c1[nH]c(C2CCN(S(=O)(=O)c3ccccc3F)CC2)nc2c1nnn2Cc1ccc(F)cc1
inactive: Potency [1] | Potency [2] | Potency [3] | Potency [4] | Potency [5]

Cc1ccc(C(=O)c2no[n+]([O-])c2C(=O)c2ccc(C)cc2)cc1
inactive: Potency [1] | Potency [2] | Potency [3] | Potency [4] | Potency [5]

Cc1cccc(CN2C(=O)c3ccccc3Sc3ccc(C(=O)N4CCCC4)cc32)c1
inactive: Potency [1] | Potency [2] | Potency [3] | Potency [4] | Potency [5]

CCN(CC)C(=O)c1ccc2c(c1)N(Cc1ccc(C(F)(F)F)cc1)C(=O)c1ccccc1S2
inactive: Potency [1] | Potency [2] | outcome [3] inactive [at 12.7 µM] | Potency [4] | Potency [5]
